CtBP-E1A inh = blocks the CtBP interaction with E1A | hit rate 0.49% among 340,000 | activity change, % (no concentration beside the values) | AlphaScreen GST-E1A/His-CtBP binding, 1536-well; stronger effect = lower value; in the data active means activity change below about -65%; inconclusive means mostly about -30% to -63%; further: on the % scale 0 is the no-effect control and ±100 the full control effect
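In 5 uL wells, 23 nL compound meets equimolar GST-E1A and His-CtBP (5X stock 125 nM each) for 2 h, 37 °C. Beads (5X, 50 ug/mL) then 1 h, 37 °C, dark.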
JMJD2A Tudor inh = JMJD2A Tudor domain (human) inhibition; O75164; AlphaScreen JMJD2A-Tudor / H3K4me3 peptide binding; Potency, µM (titrated, usually from 114 µM), inactives show top-dose activity change, negative = inhibition, hits mostly inhibitors; hit rate 4.4% among 390,000; AID 504339; further: potency means the concentration at half of the fitted maximal effect; on the % scale 0 is the no-effect control and ±100 the full control effect; nearly all actives have a fitted effect of over 50% in size
Target sequence (O75164 whole entry, looked up, the tested form may be a part): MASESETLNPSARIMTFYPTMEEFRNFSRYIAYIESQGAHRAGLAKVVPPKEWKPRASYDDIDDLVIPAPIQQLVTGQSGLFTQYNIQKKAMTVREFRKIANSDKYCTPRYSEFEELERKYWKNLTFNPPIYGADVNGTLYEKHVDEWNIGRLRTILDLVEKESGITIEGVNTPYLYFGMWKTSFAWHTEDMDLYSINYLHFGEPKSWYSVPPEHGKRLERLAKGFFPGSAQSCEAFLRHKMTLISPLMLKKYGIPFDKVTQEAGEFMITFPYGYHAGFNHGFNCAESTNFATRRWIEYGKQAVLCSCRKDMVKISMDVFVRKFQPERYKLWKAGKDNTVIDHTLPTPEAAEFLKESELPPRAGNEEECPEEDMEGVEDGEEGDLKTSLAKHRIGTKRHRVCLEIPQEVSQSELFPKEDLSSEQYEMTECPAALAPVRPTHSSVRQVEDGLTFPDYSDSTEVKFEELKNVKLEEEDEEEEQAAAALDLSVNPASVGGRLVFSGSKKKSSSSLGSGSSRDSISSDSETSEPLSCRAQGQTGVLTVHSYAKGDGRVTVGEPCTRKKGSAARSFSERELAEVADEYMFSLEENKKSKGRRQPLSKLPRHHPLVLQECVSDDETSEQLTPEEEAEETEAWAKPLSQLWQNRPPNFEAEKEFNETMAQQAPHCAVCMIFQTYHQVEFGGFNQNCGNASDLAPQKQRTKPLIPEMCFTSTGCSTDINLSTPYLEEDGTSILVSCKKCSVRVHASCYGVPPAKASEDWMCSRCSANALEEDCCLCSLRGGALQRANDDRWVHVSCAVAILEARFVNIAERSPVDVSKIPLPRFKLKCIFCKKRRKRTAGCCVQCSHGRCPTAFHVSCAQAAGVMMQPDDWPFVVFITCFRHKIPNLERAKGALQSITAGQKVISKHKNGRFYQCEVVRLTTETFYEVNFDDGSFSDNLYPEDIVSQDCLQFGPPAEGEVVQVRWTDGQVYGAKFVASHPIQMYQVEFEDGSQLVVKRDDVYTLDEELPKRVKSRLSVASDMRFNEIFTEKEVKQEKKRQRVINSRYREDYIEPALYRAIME
Six1-Eya2 inh = Six1/Eya2 interaction inhibition | Q15475+O00167 | AlphaScreen GST-Six1/His-Eya2 binding, biochemical; stronger effect = lower value | activity change, % (concentration not given with the values) | hit rate 0.56% among 360,000; in the data active means activity change below about -65%; inconclusive means mostly about -30% to -63%; further: on the % scale 0 is the no-effect control and ±100 the full control effect
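AlphaScreen luminescence read after one hour at 37 °C in darkness. Pin-transferred compounds met GST-Six1 and His-Eya2 protein (5X stock 250 nM/500 nM) plus glutathione donor and Ni-chelate acceptor beads (5X, 50 ug/mL).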
BAZ2B block = inhibitors of human BAZ2B bromodomain; AlphaScreen BAZ2B-H3K14Ac peptide displacement; hit rate 4.4% among 360,000; Q9UIF8; Potency, µM (highest dose often 114 µM), without a hit: at the top dose activity change, negative = inhibition, hits mostly inhibitors; further: potency means the concentration at half of the fitted maximal effect; on the % scale 0 is the no-effect control and ±100 the full control effect; nearly all actives have a fitted effect of over 60% in size
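Inhibition is scored as reduced AlphaScreen emission. The BAZ2B/b-H3(5-23)K14Ac complex (50 nM each) in PBS pH 7.4, 0.01% Tween-20 meets compound (up to 110 uM) for 30 min at RT before bead addition.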
HP1b binding inh = HP1-beta chromodomain-methylated histone interaction inhibition | Potency, µM (top dose mostly 114 µM), for inactives: top-dose activity change, negative = inhibition, usual class: inhibitors | P83916 | AlphaScreen HP1-beta / biotin-H3K9me3 peptide binding | hit rate 0.56% among 390,000 | AID 540317; further: potency means the concentration at half of the fitted maximal effect; nearly all actives have a fitted effect of over 70% in size
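Compound inhibition of the preformed complex between 50 nM HP1-beta and 50 nM biotinylated H3K9me3 peptide was read by AlphaScreen. Buffer was PBS pH 7.4 with 0.01% Tween-20. Incubations ran 30 min at room temperature, with 10 ug/mL donor/acceptor beads.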
G9a inh = G9a (human) methyltransferase inhibition. Q96KQ7. G9a H3K9 monomethylation, AlphaScreen, 2 h. Potency, µM (doses to about 102 µM), for inactives: top-dose activity, negative = inhibition, hits mostly inhibitors. hit rate 8.8% among 350,000; further: potency means the concentration at half of the fitted maximal effect; on the % scale 0 is the no-effect control and ±100 the full control effect; nearly all actives have a fitted effect of over 75% in size
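G9a (20 nM) preincubated 15 min RT with compounds, then 500 nM biotinylated H3K9 peptide and 20 uM SAM added; 2 h RT reaction. Monomethyl-H3K9 product detected by AlphaScreen with anti-H3K9me1 antibody, streptavidin donor and anti-rabbit IgG acceptor beads.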
* hit, by the source's call; [ ] = another dose, or the depositor's remark. Hits are enriched below; roughly 10% of the tested compounds scored in any of these assays. Unless noted, the call rests on the fitted dose curve; in most records, active means well fitted inhibition curve with a large enough effect; inconclusive means small, poorly fitted or top-dose-only effect; inactive means no such curve, though single readings can be large or run the other way.

`COc1ccccc1NS(=O)(=O)c1cc(N2Cc3ccccc3C2=N)ccc1N1CCOCC1` gave CtBP-E1A inh -0.4, JMJD2A Tudor inh inconclusive, Six1-Eya2 inh 8.3, HP1b binding inh inconclusive and G9a inh 14.1µM*.
For Cc1ccc(C(C)NC(=O)c2c(-c3ccccc3)noc2C)cc1C (centres undefined) the results were CtBP-E1A inh 8.0, JMJD2A Tudor inh 3.9%, Six1-Eya2 inh 19.2, BAZ2B block 1.2%, HP1b binding inh 30.0% and G9a inh -14.8%.
Screening CC(C)(CO)NC(=O)C12CC3CC(CC(Br)(C3)C1)C2 returned CtBP-E1A inh -7.9, JMJD2A Tudor inh -5.2%, Six1-Eya2 inh -6.4, BAZ2B block -9.5%, HP1b binding inh 14.2% and G9a inh 0.7%.
`COc1ccc(/C=N/n2cnc3c(sc(=S)n3-c3ccccc3)c2=O)cc1` gave CtBP-E1A inh 7.9, JMJD2A Tudor inh -12.9%, Six1-Eya2 inh 10.9, BAZ2B block 8.3%, HP1b binding inh 61.7% and G9a inh 48.3%.
`COc1c(O)cc(O)cc1O` gave G9a inh -27.5%[2.33 µM].
Cc1ccc(C(=O)N/C(=C/c2ccco2)C(=O)N2CCCCC2)cc1 was read as CtBP-E1A inh 2.2, JMJD2A Tudor inh -18.6%, Six1-Eya2 inh -5.3, BAZ2B block -9.2%, HP1b binding inh -3.0% and G9a inh 50.1µM*.
Screening COc1ccc2[nH]c(C(=O)O)c(NC(=O)c3cc(OC)c(OC)c(OC)c3)c2c1 returned CtBP-E1A inh -16.2, JMJD2A Tudor inh -13.9%, Six1-Eya2 inh -4.8, BAZ2B block -8.4%, HP1b binding inh 17.5% and G9a inh inconclusive.
`Cc1c(N=C2N=C(NC(=O)c3ccc(F)cc3)c3ccccc32)c(=O)n(-c2ccccc2)n1C` gave CtBP-E1A inh 2.1, JMJD2A Tudor inh -17.5%, Six1-Eya2 inh -1.7, BAZ2B block -16.5%, HP1b binding inh -1.4% and G9a inh 7.9%[59 µM].
`NC(=O)c1cc[n+](CC2=C(C(=O)[O-])N3C(=O)[C@@H](NC(=O)Cc4cccs4)[C@@H]3SC2)cc1` gave G9a inh 7.94µM*.
For O=C(/C=C/c1ccc(-c2ccccc2[N+](=O)[O-])o1)c1ccc(Br)cc1 the results were CtBP-E1A inh -13.7, JMJD2A Tudor inh inconclusive, Six1-Eya2 inh -15.8, BAZ2B block 28.2µM*, HP1b binding inh -35.8% and G9a inh 25.1µM*.
Screening CCc1ccc(C(=O)NNc2ccc(Cl)cc2)cc1 returned JMJD2A Tudor inh -25.9%, Six1-Eya2 inh 9.8, BAZ2B block inconclusive, HP1b binding inh 77.7% and G9a inh 10µM*.
CCC(=O)NC(/C=C/c1ccccc1)c1cc([N+](=O)[O-])c2cccnc2c1O (centres undefined) was read as BAZ2B block 4.47µM* and G9a inh 3.16µM*.
For Cc1ccc(-c2nc(-c3cccnc3)sc2CC(=O)O)cc1 the results were CtBP-E1A inh 4.5, JMJD2A Tudor inh -5.1%, Six1-Eya2 inh 6.2, BAZ2B block -15.6%, HP1b binding inh 24.5% and G9a inh inconclusive.
Screening COc1ccccc1N(CC(O)CN1CCCC1)S(=O)(=O)c1ccccc1 (centres undefined) returned CtBP-E1A inh -0.1, JMJD2A Tudor inh -22.1%, Six1-Eya2 inh 10.0, BAZ2B block -2.9%, HP1b binding inh -4.3% and G9a inh inconclusive.
COc1ccccc1N1CCN(C(=O)CSc2nnc(NC(=O)c3ccco3)s2)CC1 was read as CtBP-E1A inh -4.6, JMJD2A Tudor inh -2.9%, Six1-Eya2 inh -6.5, BAZ2B block -4.5%, HP1b binding inh 15.2% and G9a inh 50.1µM*.
Screening CC1(C)Cc2c(C#N)c(N)sc(=S)c2CS1 returned CtBP-E1A inh -18.2, JMJD2A Tudor inh 50.1µM*, Six1-Eya2 inh -10.7, BAZ2B block -7.9%, HP1b binding inh inconclusive and G9a inh 25.1µM*.
For Cc1ccc(NC(=O)Nc2sc(=S)n(C)c2C)cc1 the results were CtBP-E1A inh -1.4, JMJD2A Tudor inh -15.4%, Six1-Eya2 inh -0.2, BAZ2B block -2.5%, HP1b binding inh -22.5% and G9a inh 25.1µM*.
Screening COc1ccccc1NC(=O)CN1C(=O)COc2ccc(S(=O)(=O)N3CCC(C)CC3)cc21 returned CtBP-E1A inh 1.9, JMJD2A Tudor inh -5.4%, Six1-Eya2 inh 0.5, BAZ2B block -16.8%, HP1b binding inh 30.5% and G9a inh 18.7%[59 µM].
CC(=O)COc1ccc2c(c1C)O/C(=C\c1ccco1)C2=O was read as JMJD2A Tudor inh -28.1%, Six1-Eya2 inh -12.9, BAZ2B block -33.7%, HP1b binding inh 10.9% and G9a inh 28.2µM*.
`CCCCOC1(c2ccccc2)NC(=S)NN=C1c1ccccc1` (centres undefined) gave BAZ2B block -37.2% and G9a inh 44.7µM*.
Screening COc1ccc(N2CCCC2)c(NC(=O)COc2ccccc2Cl)c1 returned CtBP-E1A inh -11.7, JMJD2A Tudor inh -13.0%, Six1-Eya2 inh -15.6, BAZ2B block inconclusive, HP1b binding inh -7.4% and G9a inh 35.5µM*.
`COc1ccc(CCNc2nc(=S)[nH]c3cc(OC)c(OC)cc23)cc1OC` gave JMJD2A Tudor inh inconclusive, Six1-Eya2 inh -88.0*, BAZ2B block -0.9%, HP1b binding inh 24.8% and G9a inh inconclusive.
For CC(C)CCNC(=O)Nc1ccc2c(c1)N(Cc1ccccc1)C(=O)c1ccccc1S2 the results were JMJD2A Tudor inh -17.1%, BAZ2B block -9.3%, HP1b binding inh 13.3% and G9a inh 7.3%[59 µM].
COc1ccccc1NC(=O)Nc1nn(C)c2cccc(N(C)C)c12 was read as CtBP-E1A inh 0.0, JMJD2A Tudor inh inconclusive, Six1-Eya2 inh -28.3, BAZ2B block inconclusive, HP1b binding inh inconclusive and G9a inh 14.1µM*.
`COc1ccc(OCc2n[nH]c(=S)n2-c2ccc(C)cc2)cc1` gave JMJD2A Tudor inh inconclusive, Six1-Eya2 inh -5.8, BAZ2B block -32.5%, HP1b binding inh 6.9% and G9a inh inconclusive.
O=C(CS(=O)CC(=O)Nc1cccnc1)Nc1ccc(F)cc1 (centres undefined) was read as CtBP-E1A inh 17.4, JMJD2A Tudor inh -6.2%, Six1-Eya2 inh 8.7, BAZ2B block 6.2%, HP1b binding inh 51.7% and G9a inh -18.6%.
`COc1ccc(C)cc1Nc1n[n+](-c2ccccc2)c(-c2ccc(N(C)C)cc2)s1` gave CtBP-E1A inh 3.1, JMJD2A Tudor inh 50.1µM*, Six1-Eya2 inh -11.7, BAZ2B block 28.2µM*, HP1b binding inh inconclusive and G9a inh 50.1µM*.

Screens as filed in PubChem.
